# Assay results published in PubChem BioAssay (NCATS).
# A number with no mark means an inactive call. Activity calls are given as the source filed them. Unless noted, calls follow the shape of the full dose curve.
# Experiment: not given
# Conditions: Ebola virus entry cell assay, ratio channel
SMILES,AC50,outcome
CC/C(=C(\c1ccccc1)c1ccc(OCCN(C)C)cc1)c1ccccc1,1.26 µM (active),
CN1CCN(C2=Nc3ccccc3Oc3ccc(Cl)cc32)CC1,,inactive
OCCN(CCO)c1nc(N2CCCCC2)c2nc(N(CCO)CCO)nc(N3CCCCC3)c2n1,,inactive
O=C(O)C1(C(=O)O)CCC1.[NH2-].[NH2-].[Pt+2],,inactive
COc1ccc(-c2cc(=S)ss2)cc1,,inactive
CCCN(CCC)CCc1cccc2c1CC(=O)N2,,inactive
CC[C@H](C)C(=O)O[C@H]1C[C@@H](C)C=C2C=C[C@H](C)[C@H](CC[C@@H]3C[C@@H](O)CC(=O)O3)[C@H]21,,inactive
CCC1=C[C@@H]2CN(C1)Cc1c([nH]c3ccccc13)[C@@](C(=O)OC)(c1cc3c(cc1OC)N(C)[C@H]1[C@@](O)(C(=O)OC)[C@H](OC(C)=O)[C@]4(CC)C=CCN5CC[C@]31[C@@H]54)C2,0.282 µM (active),
CN1CCC[C@@H]1Cc1c[nH]c2ccc(CCS(=O)(=O)c3ccccc3)cc12,,inactive

# Experiment: Immunotoxin (HA22) sensitization/mitigation study. Vehicle arm (PBS) (AID 1159510; call rule not given here; also: potency is read from the fitted curve at half-maximal effect)
# Conditions: cancer cells viability with PBS vehicle (HA22 study); series mostly up to 46.1 µM; viability (% of control): at the top concentration
SMILES,Potency,viability (% of control)
CS(=O)(=O)CCNCc1ccc(-c2ccc3ncnc(Nc4ccc(OCc5cccc(F)c5)c(Cl)c4)c3c2)o1,20.9 µM (active),
Cc1ccc(-c2cc(C(F)(F)F)nn2-c2ccc(S(N)(=O)=O)cc2)cc1,48.1 µM (active),
CC[C@@]1(O)C(=O)OCc2c1cc1n(c2=O)Cc2cc3c(CN(C)C)c(O)ccc3nc2-1,0.0118 µM (active),
CN(C)C(=N)N=C(N)N,,109%
Nc1ccn([C@@H]2O[C@H](CO)[C@@H](O)C2(F)F)c(=O)n1,0.0121 µM (active),

# Experiment: Immunotoxin (SS1P) sensitization/mitigation study. Vehicle arm (DMEM) (AID 1159513; call rule not given here; also: potency is read from the fitted curve at half-maximal effect)
# Conditions: cell viability with vehicle (DMEM); series mostly up to 46.1 µM; activity, % of control (viability): at the top concentration
SMILES,Potency,"activity, % of control (viability)"
Cc1ccc(-c2cc(C(F)(F)F)nn2-c2ccc(S(N)(=O)=O)cc2)cc1,38.2 µM (active),
CC[C@@]1(O)C(=O)OCc2c1cc1n(c2=O)Cc2cc3c(CN(C)C)c(O)ccc3nc2-1,5.9 µM (active),
CN(C)C(=N)N=C(N)N,,103%
